9 sequences from paper PMC8384837, “Expanding the binding specificity for RNA recognition by a PUF domain” can be followed below.

What all share (assay): yeast three-hybrid, YBZ-1, SC-Leu-His + 0.5 mM 3-AT, 4 days
Common to all, as to conditions: tags: N-Gal4 AD-HA kept; label: inside an RPR1-promoter hybrid RNA with tandem MS2 sites; ssRNA

For assay [1], the target named is T1, PUM1 PUF domain R6-DWE (Homo sapiens, UniProt Q14671 828-1176, N1043D;Y1044W;Q1047E).
T1 sequence: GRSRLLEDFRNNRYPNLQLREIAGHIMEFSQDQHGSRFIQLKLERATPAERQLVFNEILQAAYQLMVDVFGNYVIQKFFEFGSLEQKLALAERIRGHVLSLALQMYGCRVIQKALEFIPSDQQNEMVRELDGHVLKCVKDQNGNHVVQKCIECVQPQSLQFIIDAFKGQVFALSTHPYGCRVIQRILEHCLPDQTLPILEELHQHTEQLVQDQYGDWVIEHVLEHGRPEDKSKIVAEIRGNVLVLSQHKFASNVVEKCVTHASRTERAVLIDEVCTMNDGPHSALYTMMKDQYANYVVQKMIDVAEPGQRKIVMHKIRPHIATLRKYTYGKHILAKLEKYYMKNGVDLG
In short, it runs like this:
(§1)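 A centromeric plasmid in strain YBZ-1 co-expressed Pumilio-1 PUF domain libraries, randomized at the three base-contacting residues of each repeat, with matching RNA elements; the strain carries a LexA–MS2 coat fusion and a HIS3 reporter. After four days on SC-Leu (input) or SC-Leu-His + 0.5 mM 3-AT (selection), the repeat regions were PCR-amplified and Illumina-sequenced. The interaction score is the log change in variant frequency from input to selection, using log2 and a pseudocount of 1 where absent.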

Assay [2] concerns the target PUM1 PUF domain R5-QVI (Homo sapiens, UniProt Q14671 828-1176, C1007Q;R1008V;Q1011I). In short, it runs like this:
as §1

Assay [3] deals with PUM1 PUF domain R5-RMC (Homo sapiens, UniProt Q14671 828-1176, C1007R;R1008M;Q1011C). In short, it runs like this:
as §1

The target in assay [4] is PUM1 PUF domain R5-PRD (Homo sapiens, UniProt Q14671 828-1176, C1007P;Q1011D). In short, it runs like this:
as §1

Assay [5] deals with PUM1 PUF domain R5-TAR (Homo sapiens, UniProt Q14671 828-1176, C1007T;R1008A;Q1011R). The gist of the method: as §1
For assay [6], the target named is PUM1 PUF domain R3-GFL (Homo sapiens, UniProt Q14671 828-1176, C935G;R936F;Q939L). In short, it runs like this: as §1
The target of assay [7] is PUM1 PUF domain R4-WGT (Homo sapiens, UniProt Q14671 828-1176, N971W;H972G;Q975T). The gist of the method: as §1
Assay [8] deals with PUM1 PUF domain R2-AWY (Homo sapiens, UniProt Q14671 828-1176, N899A;Y900W;Q903Y). The gist of the method: as §1
Assay [9] addresses PUM1 PUF domain R3-VYD (Homo sapiens, UniProt Q14671 828-1176, C935V;R936Y;Q939D). The gist of the method:
as §1

Assay [10] has as its target PUM1 PUF domain R5-AFY (Homo sapiens, UniProt Q14671 828-1176, C1007A;R1008F;Q1011Y). The gist of the method: as §1

Regarding “GGCUAGAACUAGUGGAUCCCCCGGCGCCCGGCGGCUCGAGCCCGGGUAAGUGAAAAUAGUCUGCAUGCCGCCGGGCGCCAUGCCUGCAGGUCGACUCUAGAAAACAUG”, in assay [1], the binding signal is 2.98 log2 enrichment (interaction score).
Turning to “GGCUAGAACUAGUGGAUCCCCCGGCGCCCGGCGGCUCGAGCCCGGGUAAGUGUGAAUAGUCUGCAUGCCGCCGGGCGCCAUGCCUGCAGGUCGACUCUAGAAAACAUG”, the binding signal in assay [2] is 4.41 log2 enrichment (interaction score).
For “GGCUAGAACUAGUGGAUCCCCCGGCGCCCGGCGGCUCGAGCCCGGGUAAGUGUUAAUAGUCUGCAUGCCGCCGGGCGCCAUGCCUGCAGGUCGACUCUAGAAAACAUG”, the binding signal in assay [3] was 3.38 log2 enrichment (interaction score); in [4], 3.07 log2 enrichment (interaction score); in assay [5], 1.21 log2 enrichment (interaction score).
Regarding “GGCUAGAACUAGUGGAUCCCCCGGCGCCCGGCGGCUCGAGCCCGGGUAAGUGUAAUUAGUCUGCAUGCCGCCGGGCGCCAUGCCUGCAGGUCGACUCUAGAAAACAUG”, the binding signal in assay [6] is 2.59 log2 enrichment (interaction score).
For “GGCUAGAACUAGUGGAUCCCCCGGCGCCCGGCGGCUCGAGCCCGGGUAAGUGUCAAUAGUCUGCAUGCCGCCGGGCGCCAUGCCUGCAGGUCGACUCUAGAAAACAUG”, the binding signal was 3.26 log2 enrichment (interaction score) in assay [3], 2.8 log2 enrichment (interaction score) in assay [4] and 5.36 log2 enrichment (interaction score) in assay [5].
Regarding “GGCUAGAACUAGUGGAUCCCCCGGCGCCCGGCGGCUCGAGCCCGGGUAAGUGUAUAUAGUCUGCAUGCCGCCGGGCGCCAUGCCUGCAGGUCGACUCUAGAAAACAUG”, in [7], the binding signal is 4.02 log2 enrichment (interaction score).
“GGCUAGAACUAGUGGAUCCCCCGGCGCCCGGCGGCUCGAGCCCGGGUAAGUGUAAAAAGUCUGCAUGCCGCCGGGCGCCAUGCCUGCAGGUCGACUCUAGAAAACAUG”: the binding signal in assay [8] was 3.08 log2 enrichment (interaction score).
As for “GGCUAGAACUAGUGGAUCCCCCGGCGCCCGGCGGCUCGAGCCCGGGUAAGUGUACAUAGUCUGCAUGCCGCCGGGCGCCAUGCCUGCAGGUCGACUCUAGAAAACAUG”, the binding signal in assay [7] was 2.69 log2 enrichment (interaction score).
Consider “GGCUAGAACUAGUGGAUCCCCCGGCGCCCGGCGGCUCGAGCCCGGGUAAGUGUAAAUAGUCUGCAUGCCGCCGGGCGCCAUGCCUGCAGGUCGACUCUAGAAAACAUG”, for which the binding signal is 6.46 log2 enrichment (interaction score) in assay [9]; 4.38 log2 enrichment (interaction score) in [6]; 3.43 log2 enrichment (interaction score) in assay [7]; 3.41 log2 enrichment (interaction score) in assay [4]; 2.38 log2 enrichment (interaction score) in assay [10].
